In the supplement of paper PMC6897291:

Experiments:
RIVA [1] = experiment: growth inhibition by drug plus 177Lu-lilotomab satetraxetan (1 - RLU/untreated control) (fraction); higher = stronger inhibition; settings: 177Lu-lilotomab satetraxetan 0.5 ug/ml
How it was run: (§1)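 RIVA or U-2932 cells, untreated or pretreated 18 h with a radiolabelled anti-CD37 antibody conjugate (~600 MBq/mg; 0.5 µg/ml RIVA, 1 µg/ml U-2932), were washed and seeded at 3,000 cells/well on plates pre-printed with the Selleck Cambridge Cancer Compound library. Doses were 10/100 nM (RIVA) or 10/1,000 nM (U-2932). RealTime-Glo luminescence was read daily from day 3 after 1 h at 37°C. Growth inhibition is 1 − RLU/mean of 48 untreated no-drug wells per plate.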

U-2932 [2] = experiment: growth inhibition by drug alone (1 - RLU/untreated control) (fraction); higher = stronger inhibition; settings: 177Lu-lilotomab satetraxetan 0 ug/ml
How it was run: as §1

RIVA [3] = experiment: as above; settings: 177Lu-lilotomab satetraxetan 0 ug/ml
How it was run: as §1

U-2932 [4] = experiment: growth inhibition by drug plus 177Lu-lilotomab satetraxetan (1 - RLU/untreated control) (fraction); higher = stronger inhibition; settings: 177Lu-lilotomab satetraxetan 1 ug/ml
How it was run: as §1

Row | SMILES | growth inhibition by drug plus 177Lu-lilotomab satetraxetan (RIVA [1]; 100 nM, time (day): 5) | growth inhibition by drug plus 177Lu-lilotomab satetraxetan (RIVA [1]; 100 nM, time (day): 6) | growth inhibition by drug alone (U-2932 [2]; 10 nM, time (day): 3) | growth inhibition by drug alone (U-2932 [2]; 10 nM, time (day): 4) | growth inhibition by drug alone (U-2932 [2]; 10 nM, time (day): 5) | growth inhibition by drug alone (U-2932 [2]; 10 nM, time (day): 6) | growth inhibition by drug alone (U-2932 [2]; 1000 nM, time (day): 3) | growth inhibition by drug alone (U-2932 [2]; 1000 nM, time (day): 4) | growth inhibition by drug alone (U-2932 [2]; 1000 nM, time (day): 5) | growth inhibition by drug alone (U-2932 [2]; 1000 nM, time (day): 6) | growth inhibition by drug alone (RIVA [3]; 10 nM, time (day): 3) | growth inhibition by drug alone (RIVA [3]; 10 nM, time (day): 4) | growth inhibition by drug alone (RIVA [3]; 10 nM, time (day): 5) | growth inhibition by drug alone (RIVA [3]; 10 nM, time (day): 6) | growth inhibition by drug alone (RIVA [3]; 100 nM, time (day): 3) | growth inhibition by drug alone (RIVA [3]; 100 nM, time (day): 4) | growth inhibition by drug alone (RIVA [3]; 100 nM, time (day): 5) | growth inhibition by drug alone (RIVA [3]; 100 nM, time (day): 6) | growth inhibition by drug plus 177Lu-lilotomab satetraxetan (U-2932 [4]; 10 nM, time (day): 3) | growth inhibition by drug plus 177Lu-lilotomab satetraxetan (U-2932 [4]; 10 nM, time (day): 4) | growth inhibition by drug plus 177Lu-lilotomab satetraxetan (U-2932 [4]; 10 nM, time (day): 5) | growth inhibition by drug plus 177Lu-lilotomab satetraxetan (U-2932 [4]; 10 nM, time (day): 6) | growth inhibition by drug plus 177Lu-lilotomab satetraxetan (U-2932 [4]; 1000 nM, time (day): 3) | growth inhibition by drug plus 177Lu-lilotomab satetraxetan (U-2932 [4]; 1000 nM, time (day): 4) | growth inhibition by drug plus 177Lu-lilotomab satetraxetan (U-2932 [4]; 1000 nM, time (day): 5) | growth inhibition by drug plus 177Lu-lilotomab satetraxetan (U-2932 [4]; 1000 nM, time (day): 6) | growth inhibition by drug plus 177Lu-lilotomab satetraxetan (RIVA [1]; 10 nM, time (day): 3) | growth inhibition by drug plus 177Lu-lilotomab satetraxetan (RIVA [1]; 10 nM, time (day): 4) | growth inhibition by drug plus 177Lu-lilotomab satetraxetan (RIVA [1]; 10 nM, time (day): 5) | growth inhibition by drug plus 177Lu-lilotomab satetraxetan (RIVA [1]; 10 nM, time (day): 6) | growth inhibition by drug plus 177Lu-lilotomab satetraxetan (RIVA [1]; 100 nM, time (day): 3) | growth inhibition by drug plus 177Lu-lilotomab satetraxetan (RIVA [1]; 100 nM, time (day): 4)
1 | Cc1cccc(-c2[nH]c(C(C)(C)C)nc2-c2ccc3nccnc3c2)n1 | 0.434 | 0.447 | – | – | – | – | – | – | – | – | – | – | – | – | – | – | – | – | – | – | – | – | – | – | – | – | – | – | – | – | – | –
2 | CN(c1ncccc1CNc1nc(Nc2ccc3c(c2)CC(=O)N3)ncc1C(F)(F)F)S(C)(=O)=O | 0.566 | 0.569 | 0.161 | 0.0909 | 0.0358 | -0.183 | 0.299 | 0.457 | 0.571 | 0.694 | -0.0233 | 0.0431 | -0.0513 | -0.296 | -0.0725 | 0.0108 | 0.00901 | -0.0367 | 0.066 | 0.111 | 0.2 | 0.224 | 0.23 | 0.336 | 0.426 | 0.546 | 0.592 | 0.636 | 0.671 | 0.663 | 0.458 | 0.565
3 | Fc1cc(-c2cccc3ncc(-c4cnn(C5CCNCC5)c4)nc23)cc(F)c1CN1CCOCC1 | 0.6 | 0.592 | 0.107 | 0.069 | -0.083 | -0.0936 | 0.0551 | 0.07 | 0.0444 | -0.14 | 0.0385 | 0.00291 | -0.0745 | -0.286 | -0.358 | -0.305 | -0.287 | -0.341 | 0.0469 | 0.0958 | 0.15 | 0.179 | 0.041 | 0.106 | 0.135 | 0.237 | 0.548 | 0.579 | 0.59 | 0.593 | 0.571 | 0.589
4 | O=C(Nc1ncc([N+](=O)[O-])s1)c1ccc([N+](=O)[O-])c(Cl)c1 | 0.669 | 0.679 | 0.119 | 0.0794 | 0.00802 | 0.0242 | 0.153 | 0.14 | 0.0538 | 0.129 | 0.137 | 0.114 | 0.0837 | 0.0697 | -0.0662 | -0.0483 | -0.0824 | -0.14 | 0.064 | 0.0915 | 0.164 | 0.259 | 0.142 | 0.136 | 0.179 | 0.3 | 0.666 | 0.663 | 0.69 | 0.688 | 0.605 | 0.655
5 | CN(C)CCCN=c1c2ccccc2n(C)c2[nH]c(=O)n(C)c(=O)c12 | 0.601 | 0.604 | 0.111 | 0.0704 | -0.00376 | -0.0149 | 0.0731 | 0.0794 | 0.011 | 0.0933 | 0.0709 | 0.0541 | 0.026 | -0.0499 | -0.0848 | -0.0419 | -0.079 | -0.137 | 0.0369 | 0.0857 | 0.138 | 0.24 | 0.0936 | 0.125 | 0.147 | 0.272 | 0.529 | 0.576 | 0.589 | 0.604 | 0.563 | 0.592
6 | CN1C(=O)C(Cc2c[nH]c3ccccc23)NC1=S (stereo unspecified) [Necrostatin-1] | 0.476 | 0.476 | 0.00216 | -0.00946 | -0.022 | -0.0551 | -0.0606 | -0.0746 | -0.132 | -0.0624 | -0.0747 | -0.159 | -0.218 | -0.441 | -0.34 | -0.362 | -0.408 | -0.562 | -0.059 | -0.0156 | 0.00349 | 0.0946 | -0.0506 | 0.00685 | 0.0586 | 0.224 | 0.451 | 0.501 | 0.519 | 0.523 | 0.368 | 0.476
7 | NC(=O)c1ccc(-c2nc(-c3ccccn3)c(-c3ccc4c(c3)OCO4)[nH]2)cc1 | 0.528 | 0.52 | 0.107 | 0.0821 | -0.071 | -0.0929 | 0.0294 | 0.069 | -0.0548 | -0.0669 | 0.151 | 0.132 | 0.0924 | -0.233 | -0.221 | -0.199 | -0.195 | -0.245 | 0.0841 | 0.129 | 0.164 | 0.198 | 0.0479 | 0.102 | 0.125 | 0.211 | 0.633 | 0.64 | 0.642 | 0.63 | 0.438 | 0.521
8 | CCOc1ccn(-c2ccc(F)cc2)c(=O)c1C(=O)Nc1ccc(Oc2ccnc(N)c2Cl)c(F)c1 | 0.523 | 0.514 | 0.143 | 0.12 | -0.0713 | -0.014 | 0.036 | 0.0178 | -0.127 | -0.209 | 0.0958 | 0.084 | 0.0356 | -0.0223 | -0.0283 | 0.013 | -0.000157 | -0.0616 | 0.12 | 0.152 | 0.188 | 0.258 | 0.0517 | 0.106 | 0.162 | 0.259 | 0.626 | 0.638 | 0.657 | 0.657 | 0.445 | 0.512
